Rows were chosen to be rich in hits. Some 1.2% of all compounds tested hit in one or more screens of this group.
KCNH2 3.1 inh: blocks the human KCNH2 3.1 channel isoform. U2OS KCNH2 3.1, thallium flux FluxOr; active compounds read low. activity change, % (tested at about 1.8 µM). 340,000 compounds, 0.95% hits;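 active = maximum activity change below -70%; inconclusive = maximum activity change from -70% to -50%; inactive = maximum activity change above -50%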;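 also: thallium influx rate constant from kinetic fluorescence after stimulation buffer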
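FluxOr-based Tl+ influx in U2OS cells transduced with KCNH2 3.1 virus; rate constants normalized to DMSO controls.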
hERG WT inh: blocks the wildtype human KCNH2 potassium channel. Q12809. U2OS, BacMam KCNH2, thallium flux FluxOr; active compounds read low. activity change, % at 1.84 µM. 340,000 compounds, 0.37% hits;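 active = maximum activity change below -70%; inconclusive = maximum activity change between -70% and -50%; inactive = maximum activity change above -50%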
Target sequence (Q12809 whole entry, looked up): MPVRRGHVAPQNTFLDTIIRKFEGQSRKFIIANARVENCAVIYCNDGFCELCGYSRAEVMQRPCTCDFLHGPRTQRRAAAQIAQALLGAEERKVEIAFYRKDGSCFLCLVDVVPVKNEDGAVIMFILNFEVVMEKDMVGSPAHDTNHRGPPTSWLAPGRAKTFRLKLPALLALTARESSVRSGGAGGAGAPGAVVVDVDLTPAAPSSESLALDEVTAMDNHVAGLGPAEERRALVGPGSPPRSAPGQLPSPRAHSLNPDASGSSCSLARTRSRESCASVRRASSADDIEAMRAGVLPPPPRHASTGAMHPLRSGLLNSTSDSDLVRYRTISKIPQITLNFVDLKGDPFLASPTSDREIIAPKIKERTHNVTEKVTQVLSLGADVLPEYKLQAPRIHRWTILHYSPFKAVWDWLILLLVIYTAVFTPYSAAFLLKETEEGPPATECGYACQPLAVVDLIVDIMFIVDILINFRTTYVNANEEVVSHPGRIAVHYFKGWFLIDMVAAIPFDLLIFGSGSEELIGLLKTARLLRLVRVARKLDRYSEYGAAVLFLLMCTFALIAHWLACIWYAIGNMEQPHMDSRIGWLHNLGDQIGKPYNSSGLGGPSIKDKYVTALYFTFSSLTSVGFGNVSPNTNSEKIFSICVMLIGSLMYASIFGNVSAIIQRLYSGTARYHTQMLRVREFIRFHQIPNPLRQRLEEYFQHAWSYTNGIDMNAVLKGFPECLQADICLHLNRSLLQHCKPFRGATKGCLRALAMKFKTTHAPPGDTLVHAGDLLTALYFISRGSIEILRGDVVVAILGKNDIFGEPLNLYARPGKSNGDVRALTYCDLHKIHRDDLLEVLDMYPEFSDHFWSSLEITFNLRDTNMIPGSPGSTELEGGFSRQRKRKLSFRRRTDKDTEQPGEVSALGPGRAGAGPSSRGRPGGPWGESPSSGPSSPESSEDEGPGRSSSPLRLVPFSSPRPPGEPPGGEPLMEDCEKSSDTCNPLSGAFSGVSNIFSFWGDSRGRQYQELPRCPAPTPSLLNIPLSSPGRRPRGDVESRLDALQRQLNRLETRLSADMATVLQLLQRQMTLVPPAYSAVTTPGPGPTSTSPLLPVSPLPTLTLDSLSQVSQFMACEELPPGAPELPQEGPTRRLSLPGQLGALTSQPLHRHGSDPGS
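U2OS cells transduced with wild-type KCNH2 virus are loaded with FluxOr dye for 45 min, and thallium flux is measured in kinetic reads before and after stimulation buffer. Rate constants are normalized to DMSO controls.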
KinaseGlo FLuc: Kinase-Glo luciferase inhibition (counter-screen) | 200,000 compounds, 0.28% hits | AID 1379 | Kinase-Glo luciferase, ATP luminescence, 8 min | Q27757 | Potency, µM (top dose mostly 38.3 µM), without a hit: at the top dose activity change, negative = inhibition, hits mostly inhibitors; active = well fitted inhibition curve with a large enough effect; inconclusive = small, poorly fitted or top-dose-only effect; also: potency is read from the fitted curve at half-maximal effect; nearly all actives have a fitted effect of over 60% in size
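Compounds were added to a substrate mix at pH 7.2 (50 mM imidazole, 10 uM ATP, within the enzyme's linear range), followed by Kinase-Glo detection reagent; luminescence was measured after 8 minutes at ambient temperature.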
Active calls of the source: *; ? = inconclusive; · = no result shown; [ ] = another dose, or the depositor's remark. % is scaled to controls: 0 for no effect and ±100 for the full control effect.

SMILES	KCNH2 3.1 inh	hERG WT inh	KinaseGlo FLuc
CCc1sc(C(=O)NNC(=O)c2cncc(Br)c2)cc1C	10.2	-5.5	·
COc1ccc(C(=O)Nc2oc(-c3ccccc3)c(-c3ccccc3)c2C#N)cc1	-70.3*	0.0	-3.3%
O=C(Nc1cccc(S(=O)(=O)N2CCOCC2)c1)C1CC1	-12.5	-8.0	·
COc1ccc(/C=C/C(=O)NC(=S)Nc2ccc(N3CCN(C(C)=O)CC3)cc2)cc1	9.8	-174.1*	·
CCCCNC(=O)Cn1cnc2ccc(S(=O)(=O)N3CCC(C)CC3)cc2c1=O	-11.7	-2.2	·
CCOC(=O)N1CCN(C(=O)CN2C(=O)NC(C)(c3ccc4ccccc4c3)C2=O)CC1 (configuration not stated)	-11.5	10.3	·
COc1ccc(CCNCC(O)COc2ccc(Cl)cc2)cc1OC (configuration not stated)	?	37.0	·
Nc1cccc(-c2nc3ccc(C(=O)c4ccccc4)cc3[nH]2)c1	-14.4	-1.4	·
Cc1ccc(-c2cc3c(nn2)-c2ccccc2C3=O)cc1	-4.7	-23.4	·
Cc1nnc(N(Cc2ccccc2)C(=O)c2cnccn2)s1	-0.2	15.0	0.6%
CN(C)CCCn1c2c(c(SCC(=O)Nc3ccc4c(c3)OCO4)nc1=O)CCC2	-1.3	2.8	·
Cc1ccc(N2C(=O)C3CCC(C)(C2=O)C3(C)C)cc1 (configuration not stated)	-77.2*	-0.5	·
CCC[N+](CC#Cc1ccccc1)(CCC)CC(=O)OC	5.3	5.2	-0.8%
COc1cc(CN2CCC(CO)(CCOc3ccccc3)CC2)cc(OC)c1OC	6.3	·	-0.8%
Cc1ccc(-c2cc(C(=O)NCCc3ccc(S(N)(=O)=O)cc3)c3ccccc3n2)cc1	-5.6	2.3	-6.5%
Cc1cc(C)nc(/N=C(\N)N(Cc2ccccc2)Cc2ccccc2)n1	-76.7*	1.3	1.2%
COc1cccc(S(=O)(=O)N(C)C[C@H]2OCc3cn(nn3)CCCC(=O)N([C@H](C)CO)C[C@@H]2C)c1	2.6	-9.8	·
Cc1cccc(S(=O)(=O)Nc2nc3ccccc3nc2Nc2ccc3c(c2)OCO3)c1	-5.1	-5.2	0.8%
CN(Cc1ccc(C#CCCO)cc1)CC1CCCN(CCc2ccc(Cl)cc2)C1 (configuration not stated)	-22.5	10.1	·
Cc1ccc(NC(=O)Nc2ccno2)cc1	-111.8*	1.2	·
Cc1onc(NC(=O)NC(=O)c2c(Cl)cccc2Cl)c1Br	0.1	?	·
CC(C)(C)c1ccc(/C=C/C(=O)Nc2nncs2)cc1	-82.7*	13.5	0.7%
Cc1ccccc1-c1nnc(SCC(=O)NCC2CCCO2)o1 (configuration not stated)	10.8	2.4	·
COc1ccccc1C(=O)Nc1ccnn1C1CCN(CCCc2ccccc2)CC1	-102.5*	-104.8*	·
COc1ccc(C(=O)NCCS(=O)(=O)NC(C)c2ccccc2)cc1 (configuration not stated)	-3.7	-2.2	·
SMILES	KCNH2 3.1 inh	hERG WT inh	KinaseGlo FLuc
N#Cc1ccc(-c2ccc(OCC(O)CN3CCCCC3)cc2)cc1 (configuration not stated)	-31.9	54.9	·
COc1cccc(NC(=O)CN2CCN(CC(=O)Nc3ccc(F)cc3)CC2)c1	-84.5*	-38.2	·
OC(COc1ccccc1)CN1CCC(Cc2ccccc2)CC1 (configuration not stated)	-115.4*	0.2	·
O=C(Nc1ccccn1)c1ccc2c(c1)OCCO2	13.0	22.4	?
CN(CC(O)COC(c1ccccc1)c1ccccc1)C1CCCCC1 (configuration not stated)	-48.8	9.7	1.0%
O=C(NCCCn1ccnc1)c1cc(-c2ccncc2)nc2ccccc12	?	-1.7	2.3%
C[C@H]1CN([C@@H](C)CO)S(=O)(=O)c2ccc(C#Cc3ccccn3)cc2O[C@@H]1CN(C)C(=O)C1CC1	2.4	2.7	·
CN(C)S(=O)(=O)Oc1ccc(C(=O)Nc2ccc([N+](=O)[O-])cc2)cc1	21.2	-9.4	1.2%
COc1ccc(NS(=O)(=O)c2ccc(O)c(NC(=O)c3cc4c(C)nn(-c5ccc(F)cc5)c4s3)c2)cc1	-17.4	12.3	1.7%
Cc1ccc(N(CC(=O)NC(C)C)C(=O)CCC(=O)Nc2ccccn2)c(C)c1	-8.3	-12.6	·
Cc1ccccc1C(=O)Nc1ccnn1C1CCN(CCCc2ccccc2)CC1	-106.1*	-139.3*	·
O=S(=O)(Nc1nc2ccccc2nc1Nc1ccc2c(c1)OCO2)c1ccccc1	-96.0*	6.4	2.4%
CC(C)c1ccc(C(=O)Nc2ccc(CN3CCOCC3)cc2)cc1	-76.4*	9.5	·
COc1cc(C=CC(=O)N2CCN(CC(=O)N3CCCC3)CC2)cc(OC)c1OC	-6.2	4.0	·
O=c1c2ccccc2c(-c2ccccc2)nn1-c1cc(Cl)cc(Cl)c1	8.7	2.9	·
CC(C)(C)c1ccc(C(=O)N/C(=C\c2ccco2)C(=O)Nc2ccccc2C(=O)O)cc1	2.1	-0.5	·
COc1ccc(N(C)C(=O)C2CCCN2S(=O)(=O)c2cccc3nsnc23)c(OC)c1 (configuration not stated)	-7.2	-208.4*	·
CCCN(CC(=O)Nc1ccccc1OC)C(=O)c1ccc2ncsc2c1	-18.9	-24.4	·
CN(C)c1ccc(N=Cc2ccco2)cc1	2.0	-10.6	11.2µM*
Cc1c(Cc2ccccc2)c(=O)oc2cc(OCC(=O)NCc3ccccn3)ccc12	1.3	-1.1	·
CC(=O)N1c2ccc(S(=O)(=O)NCC3CCC(C(=O)NCc4ccco4)CC3)cc2CC1C (configuration not stated)	10.9	-14.8	·
COc1cc2c(cc1NC(=O)/C=C/c1cc(OC)c(OC)c(OC)c1)oc1ccccc12	-87.1*	-6.5	-1.9%
CC(=O)Nc1ccc(N/C(N)=N/c2nc(C)cc(C)n2)cc1	0.9	-1.9	4.3%
O=C(NCCc1ccccc1)C(c1ccccc1)N(C(=O)c1csnn1)C1CC1 (configuration not stated)	11.2	-5.6	-1.3%
O=C(NC(CC(=O)N1CCN(c2ccccc2O)CC1)c1ccccc1)c1ccccc1Cl (configuration not stated)	-8.0	-4.4	·
N=c1n(CCN2CCCC2)c2ccccc2n1CC(O)c1ccco1 (configuration not stated)	-17.7	22.5	-0.4%
COc1ccccc1NC(=O)/C=C/c1cc([N+](=O)[O-])ccc1OC(F)F	-2.8	-15.2	·
O=C(Nc1ccc(F)c(Cl)c1)C1CCCN(C2=NS(=O)(=O)c3ccccc32)C1 (configuration not stated)	4.5	32.4	·
CC(=O)N1CCN(S(=O)(=O)c2cccc(C(=O)NNC(=O)COc3ccc(F)cc3)c2)CC1	8.1	21.6	·
COc1ccc(-c2oc3ccccc3c(=O)c2O)cc1	·	·	-1.4%

Source: PubChem BioAssay
